Screening data from PubChem BioAssay.
Rab9 prom act: qHTS Assay for Rab9 Promoter Activators. Huh7 Rab9 promoter-luciferase reporter, luminescence, 24 h. Potency, µM (highest dose often 9.22 µM), for the others: at the top dose activation, negative = inhibition, most hits filed as activators. 320,000 tested, 2.8% active. AID 485297, 2010; further: % of control where 0% means no effect; nearly all actives have a fitted effect of over 60% in size
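Cells were plated at 1500 per well in reduced-serum medium with 10% FBS and left 2 h. Compound in DMSO was then added for 24 h at 37 °C. Reporter signal was read by luminescence after 10 min with luciferase detection reagent.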
NPC1 promoter act: qHTS Assay for NPC1 Promoter Activators | Huh7 NPC1 promoter luciferase reporter, 24 h | Potency, µM (series often up to 9.22 µM), inactives show top-dose activation, most hits filed as activators | 320,000 tested, 2.4% active; further: % of control where 0% means no effect; nearly all actives have a fitted effect of over 60% in size
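Stably transfected Huh7 (NPC1 promoter→luciferase), 1500 cells/well in Opti-MEM + 10% FBS, 2 h settle, then compound 24 h at 37 °C. Luminescence after 10 min with Amplite reagent.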
SMN2 splice up: qHTS Assay for Enhancers of SMN2 Splice Variant Expression | AID 1458, 2008 | HEK293 SMN2-luciferase splicing reporter, luminescence, 30-36 h | 210,000 tested, 2.8% active | Potency, µM (doses to about 46.1 µM), without a hit: top-dose activity change, positive = activation, usual class: activators; further: % of control where 0% means no effect; nearly all actives have a fitted effect of over 55% in size
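qHTS luciferase splicing reporter: luminescence rises when SMN2 exon 7 is included in transfected HEK293 cells. Compound exposure lasted 30-36 h at 37C, with 4.5 mM final sodium butyrate as control, followed by a ONE-Glo read.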
FLuc counter: qHTS profiling assay for firefly luciferase inhibitor/activator using purifed enzyme and Km concentrations of substrates (counterscreen for miR-21 project). Luciferin 4-monooxygenase (Photinus pyralis), P08659. purified FLuc, Km substrates, luminescence inhibition. Potency, µM (top dose mostly 57.5 µM), for the others: at the highest dose activity change, negative = inhibition, actives largely listed as inhibitors. AID 588342, 2011. 360,000 tested, 6.9% active;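 further: plate controls were vehicle for no effect and reference inhibitor for full effect; nearly all actives have a fitted effect of over 55% in size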
Target sequence (P08659 whole entry, looked up): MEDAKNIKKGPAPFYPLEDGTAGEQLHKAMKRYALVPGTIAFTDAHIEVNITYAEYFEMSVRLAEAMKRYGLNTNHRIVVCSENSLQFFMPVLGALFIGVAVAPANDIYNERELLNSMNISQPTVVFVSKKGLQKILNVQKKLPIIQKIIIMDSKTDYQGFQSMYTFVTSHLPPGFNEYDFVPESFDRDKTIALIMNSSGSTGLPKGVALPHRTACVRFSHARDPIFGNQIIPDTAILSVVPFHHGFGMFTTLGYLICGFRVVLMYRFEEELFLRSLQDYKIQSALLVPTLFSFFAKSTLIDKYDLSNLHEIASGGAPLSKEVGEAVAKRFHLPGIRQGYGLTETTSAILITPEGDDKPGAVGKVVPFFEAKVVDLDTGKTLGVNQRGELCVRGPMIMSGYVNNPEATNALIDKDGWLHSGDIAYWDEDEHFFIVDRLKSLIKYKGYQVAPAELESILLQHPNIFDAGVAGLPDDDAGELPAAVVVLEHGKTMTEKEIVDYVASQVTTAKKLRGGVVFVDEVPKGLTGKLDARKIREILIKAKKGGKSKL
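Biochemical qHTS of compounds, final roughly 60 µM downward over six points, against 10 nM purified firefly luciferase using Km concentrations of substrates (10 uM D-luciferin, 10 uM ATP) in Tris acetate pH 7.5 buffer; luminescence output.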
ELG1 genotoxic: qHTS screen for small molecules that induce genotoxicity in human embryonic kidney (HEK293T) cells expressing luciferase-tagged ELG1; HEK293T ELG1-luciferase reporter, luminescence, 16 h; Potency, µM (top dose mostly 46 µM), inactives show at the highest dose activity change, positive = activation, hits mostly activators; 330,000 tested, 1.3% active; further: % of control where 0% means no effect; nearly all actives have a fitted effect of over 60% in size
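ELG1-luciferase HEK293T cells, 2,000/well; compound pinned in; 16 hr, 37 °C, 5% CO2; ONE-Glo, 30 min RT; luminescence on CCD imager.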
KinaseGlo FLuc: Counterscreen for Luciferase (Kinase-Glo TM) Inhibition. Luciferin 4-monooxygenase (Photuris pensylvanica), Q27757. Kinase-Glo luciferase, ATP luminescence, 8 min. Potency, µM (doses to about 38.3 µM), for inactives: at the highest dose activity change, negative = inhibition, actives largely listed as inhibitors. 200,000 tested, 0.28% active. AID 1379, 2008; further: on the % scale 0 is the no-effect control and ±100 the full control effect; nearly all actives have a fitted effect of over 60% in size
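Substrate mix (final 50 mM imidazole pH 7.2, 50 mM KCl, 7 mM MgCl2, 10 uM ATP, 0.01% Tween 20, 0.05% BSA) plus pin-tool compound, then Kinase-Glo detection mix; 8 min ambient, luminescence read.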
* = called active by the depositor; ? = inconclusive; . = no result shown; [ ] = dose if it differs, or a comment. Most compounds without a hit are left out; they make up all but 7.5% or so of the library. The call rests on the fitted dose curve; in most records, active means well fitted curve in the direction sought with a large enough effect; inconclusive means small, poorly fitted or top-dose-only effect, or another doubt; inactive means no such curve, though single readings can be large; an effect the other way counts as inactive or inconclusive. Potency means the concentration at half of the fitted maximal effect.

SMILES	Rab9 prom act	NPC1 promoter act	SMN2 splice up	FLuc counter	ELG1 genotoxic	KinaseGlo FLuc
CSc1ccccc1OCc1cc(C(=O)NCc2cccc(C)n2)no1	4µM*	2.8µM*	.	12µM*	?	.
Clc1cccc(-n2ncc3c(N4CCCCC4)ncnc32)c1	.	.	.	0.43µM*	.	.
COc1cc(/C=C2/C(=O)NN(c3cccc(C)c3)C2=O)cc([N+](=O)[O-])c1O	-4%	-1%	6%	21µM*	1%	-10%
CC1CCC(NC(=O)c2ccc(CSc3nc4ccncc4n3Cc3ccc(F)cc3)cc2)CC1 (centres undefined)	.	.	8%	-17%	.	.
Oc1ccccc1-c1nc(/C=C/c2ccccc2Cl)no1	.	.	-2%	0.19µM*	.	.
Cc1cccc(OC(=O)c2cc(-c3ccc4c(c3)OCCO4)on2)c1C	.	.	.	5.4µM*	.	.
O=C(O)c1cccnc1C(=O)O	-10%[46.1 µM]	-7%[46.1 µM]	-10%	12%	4%	-5%
COc1ccc(C(O)P(=O)(OCCC(C)C)c2ccc(N(C)C)cc2)cc1 (centres undefined)	-1%	1%	.	9%	-5%	.
CC1(c2ccc(NC(=O)c3ccccc3F)cc2)CC1(Cl)Cl (centres undefined)	2.5µM*	3.5µM*	.	8.5µM*	?	.
C[C@H](CO)N1C[C@H](C)[C@@H](CN(C)C(=O)NC2CCCCC2)Oc2c(NC(=O)Nc3ccc(C(F)(F)F)cc3)cccc2C1=O	.	.	.	.	-6%	.
CC(C)C(=O)N1CCN(c2ccc(NC(=O)c3cccs3)cc2Cl)CC1	7%	9%	.	?	-9%	4%
Oc1ccc2cccnc2c1	-3%	1%	0%	2%	-2%	0%
CC(C)(C)c1ccc(C(=O)NCCOc2ccccc2)cc1	?	0.32µM*	.	0.34µM*	0.73µM*	.
CCOC(=O)c1sc(NC(=O)c2cncc(Br)c2)nc1C	17%	-14%	4.5µM*	2.1µM*	18µM*	-3%
Cc1ccccc1NC(=O)CCc1nnc2ccc(N3CCC4(CC3)OCCO4)nn12	13%	2%	.	-1%	0%	.
COCCn1c(SCC(=O)c2cc(C)n(C)c2C)nc2ccccc2c1=O	24%	16%	18%	?	1%	-1%
c1ccc2c(N3CCNCC3)nc(-c3ccc4c(c3)OCO4)nc2c1	.	.	-6%	.	.	-1%
Cc1ccc(NC(=O)CN2C(=O)S/C(=C\c3ccc(-c4cccc(C(=O)O)c4C)o3)C2=O)cc1	4%	0%	13%	?	2%	16%
O=C(c1cc(-c2cccc(Br)c2)nc2ccccc12)N1CCCC1	1%	2%	.	15µM*	-12%	.
O=C(NOCc1ccccc1)c1ccccc1	1.8µM*	3.2µM*	.	6µM*	6.5µM*	.
COC(=O)C1=C(C(=O)OC)[C@@H]2N(C)c3ccc(OC)cc3[C@@]23C[C@@H](C(=O)OC)N(S(=O)(=O)c2c(C)noc2C)C3=N1	.	.	1%[9.22 µM]	.	.	-2%[7.66 µM]
CCOc1ccc(NC(=O)c2cc3ccccc3cc2OC)cc1	?	?	.	5.4µM*	?	.
Cc1cc2nc(-c3ccc(NC(=O)c4ccccc4F)cc3)oc2cc1C	.	.	11%	-17%	.	.
O=C(CCCCCN1C(=O)c2ccccc2C1=O)Nc1ccc2c(c1)OCCO2	-1%	7%	2%	?	0%	-2%
CCc1ccc(-n2c(C)cc(/C=N/NC(=O)OC)c2C)cc1	2%	1%	3%[1.84 µM]	19µM*	14%	0%
SMILES	Rab9 prom act	NPC1 promoter act	SMN2 splice up	FLuc counter	ELG1 genotoxic	KinaseGlo FLuc
COc1ccc2oc(-c3ccc(C)c(NC(=O)c4ccc(N5CCCCC5)c([N+](=O)[O-])c4)c3)nc2c1	.	.	10%	-11%	.	.
O=C(Nc1nnc(SCc2ccc(F)cc2)s1)c1ccc2ncsc2c1	?	?	13µM*	?	?	1%
CCCCCOC(=O)c1ccc(NC(=O)c2cccc(NC(=O)c3ccccc3C(=O)O)c2)cc1	0%	2%	.	19µM*	-2%	.
NNC(=O)c1csc(COc2cc(Cl)cc(Cl)c2)n1	-3%	-6%	.	4%	1%	.
O=C(NNc1cc(Br)c(O)c(Br)c1)c1ccccc1	-4%	4%	-22%	21µM*	-4%	-15%
Cc1cc(/C=C2/SC(=O)N(CC(=O)N3CCOCC3)C2=O)c(C)n1-c1ccccc1F	1.6µM*	3.5µM*	11µM*	0.38µM*	?	-3%
CN1CCN(C(=O)c2cc(COc3ccccc3)on2)[C@@H](c2ccccc2)C1	2µM*	3.5µM*	.	9.5µM*	13µM*	.
O=C(CSc1ccc(-c2nc3ccccc3[nH]2)cn1)N1CCN(C(=O)c2ccco2)CC1	10%	-1%	-12%	11µM*	-15%	-19%
Cc1ccccc1OCC(=O)NC1=NCCS1	2.8µM*	1.8µM*	13µM*	12µM*	9.2µM*	-11%
Cc1nc(N2CCOCC2)[nH]c(=O)c1C	-1%	-3%	4%	0%	1%	0%
COC(=O)c1cc2c(cc1N)OCCO2	-2%	-1%	.	-20%	4%	-9%
COc1ccc(Cl)cc1NCc1nnc2n1CCCCC2	.	.	.	-1%	.	.
Cc1ccnc(NC(=O)Nc2cccc(F)c2)n1	1.1µM*	2.2µM*	11µM*	7.6µM*	?	-10%
Cc1ccccc1C(=O)Nc1cccc(C(=O)Nc2ccccc2C(=O)O)c1	-3%	-1%	.	27µM*	-3%	.
Cc1c(C(=O)Nc2cccc(C(F)(F)F)c2)oc2ccc3c(c12)C(=O)CC(C)(C)O3	.	.	.	3.4µM*	.	.
COc1ccccc1N=Cc1nc(-c2ccccc2)oc1OC(C)=O	-4%	-1%	-14%	-4%	4%	6%
CCOC(=O)Cc1csc(NC(=O)Nc2ccc(C)cc2)n1	21%	17%	.	3µM*	0%	.
CCCOC(=O)C(C)n1nnc2sc(-c3ccccc3)cc2c1=O (centres undefined)	.	.	-7%	?	.	.
Cc1ccc(OCC(=O)NC2=NCCS2)cc1	20%	24%	-17%	11µM*	4%	-7%
COc1ccc(-c2nc3c(Br)c(N)c(Br)cc3o2)cc1	?	3.2µM*	-18%	1.3µM*	3%	5%
C/C=C/C(=O)N1CC2(CC(c3cccc(NC(=O)COc4ccc(Cl)cc4)c3)=NO2)C[C@@H]1C(N)=O (some centres undefined)	-6%	?	.	19µM*	-4%	.
Cc1nc(-c2cc(-c3nc(-c4ccc(C(F)(F)F)cc4)no3)no2)cs1	0%	-3%	.	3%	-2%	.
